Data published in PubChem BioAssay (NCATS).
Inconclusive results are not listed. Active and inactive are the calls of the source. The call rests on the fitted dose curve; in most records, active means well fitted inhibition curve with a large enough effect; inconclusive means small, poorly fitted or top-dose-only effect; inactive means flat fitted curve, though single readings scatter.

These molecules were tested against Dual specificity protein kinase CLK4 (Homo sapiens) (UniProt Q9HAZ1) (assay: qHTS Assay for Inhibitors of CDC-like Kinase 4 (Kinase-Glo Assay) (AID 1770; further: nearly all actives have a fitted effect of over 65% in size)). Conditions: recombinant Clk4, Kinase-Glo ATP depletion luminescence; series mostly up to 66.7 µM.
Chain of Dual specificity protein kinase CLK4 (Homo sapiens) (Q9HAZ1 whole entry, looked up): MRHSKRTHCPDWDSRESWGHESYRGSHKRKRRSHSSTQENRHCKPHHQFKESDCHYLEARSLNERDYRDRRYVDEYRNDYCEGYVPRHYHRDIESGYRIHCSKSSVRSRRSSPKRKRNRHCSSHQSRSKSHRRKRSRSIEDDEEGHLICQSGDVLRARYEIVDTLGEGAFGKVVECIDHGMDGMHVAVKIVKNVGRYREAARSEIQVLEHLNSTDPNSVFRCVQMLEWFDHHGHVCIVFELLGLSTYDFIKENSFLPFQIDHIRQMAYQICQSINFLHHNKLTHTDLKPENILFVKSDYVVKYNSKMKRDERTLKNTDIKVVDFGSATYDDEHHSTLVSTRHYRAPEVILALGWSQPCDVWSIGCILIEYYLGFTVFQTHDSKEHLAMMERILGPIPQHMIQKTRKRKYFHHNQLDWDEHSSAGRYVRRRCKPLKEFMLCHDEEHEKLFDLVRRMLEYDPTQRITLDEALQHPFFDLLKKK
Outline: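 25 nM Clk4 with 100 uM RS repeat peptide and 1 uM ATP (final) in Tris pH7.5, 10 mM MgCl2, 4.5 h at room temperature. Remaining ATP measured by Kinase-Glo luciferase luminescence.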
Potency means the concentration at half of the fitted maximal effect.

Potency, inactive:
Cc1ccccc1-c1nccc(NCc2cccs2)n1, CN1CCN(c2ncc3nc(-c4ccc(F)cc4)c(=O)n(Cc4cccs4)c3n2)CC1, COc1ccc(-c2nc3cnc(N4CCN(C)CC4)nc3n(Cc3cccs3)c2=O)cc1, FC(F)(F)c1ccccc1-c1nc(NCCN2CCOCC2)c2ccccc2n1, COc1ccc(-c2nc3cnc(Oc4cccc(Cl)c4)nc3n(C3CC3)c2=O)cc1, N#CCCn1c(=O)c(-c2ccc(F)cc2)nc2cnc(N3CCOCC3)nc21, Cn1c(=O)c(-c2cccs2)nc2cnc(N3CCNCC3)nc21, CN1CCN(c2ncc3nc(CCc4ccccc4)c(=O)n(C4CC4)c3n2)CC1, c1cncc(CNc2ncncc2-c2cccnc2)c1, Clc1ccccc1-c1nccc(NCc2cccs2)n1, O=c1c(-c2ccc(F)cc2)nc2cnc(Oc3ccccc3)nc2n1Cc1cccs1, FC(F)(F)c1ccccc1-c1nc(NCc2cccs2)c2ccccc2n1, COc1ccc(Oc2ncc3nc(-c4cn(C)c5ccccc45)c(=O)n(C4CC4)c3n2)cc1, COc1ccc(-n2c(=O)c(-c3ccc(F)cc3)nc3cnc(N4CCOCC4)nc32)cc1, Cc1ccccc1-c1cc(N2CCN(C)CC2)ncn1, COc1ncc2nc(-c3ccc(F)cc3)c(=O)n(C)c2n1, COCCn1c(=O)c(-c2ccc(Cl)cc2)nc2cnc(Nc3ccccc3)nc21, CN1CCN(c2ncc3nc(-c4ccc(Cl)cc4)c(=O)n(-c4ccccc4)c3n2)CC1, CN1CCN(c2ccnc(-c3ccoc3)n2)CC1, COc1cccc(Cn2c(=O)c(-c3cccs3)nc3cnc(N(C)C)nc32)c1, Cc1nc2cnc(OCc3ccccc3)nc2n(C)c1=O, COc1ccccc1CCn1c(=O)c(-c2cccc(F)c2)nc2cncnc21, COc1cccc(Nc2ncc3nc(CCc4ccccc4)c(=O)n(C)c3n2)c1, COc1ccc(-c2nc3cnc(Oc4ccccc4)nc3n(CCC#N)c2=O)cc1, COc1cccc(Nc2ncc3nc(-c4ccc(Cl)cc4)c(=O)n(C4CC4)c3n2)c1, CCNc1ncc2nc(-c3cn(C)c4ccccc34)c(=O)n(C)c2n1, CN1CCN(c2ncc3nc(-c4cccc(C#N)c4)c(=O)n(Cc4ccc(F)cc4)c3n2)CC1, COc1ccc(Oc2ncc3nc(-c4ccc(OC)cc4)c(=O)n(C)c3n2)cc1, Cc1nc2cnc(N3CCOCC3)nc2n(C[C@H]2CCCO2)c1=O, COc1cccc(Cn2c(=O)c(-c3ccc(F)cc3)nc3cnc(OC)nc32)c1

Potency, active:
CS(=O)(=O)Nc1cccc(-c2ccc3ncnc(NC4CC4)c3c2)c1 6.31 µM, COCCn1c(=O)cnc2cnc(Nc3ccccc3)nc21 3.55 µM, Cc1ccccc1-c1ccc2ncnc(NC3CC3)c2c1 11.2 µM, CC(=O)NCCNc1ncnc2ccc(-c3ccoc3)cc12 0.891 µM, COCCNc1ncnc2ccc(-c3cccc(NS(C)(=O)=O)c3)cc12 12.6 µM, c1csc(CNc2ncnc3ccc(-c4ccoc4)cc23)c1 0.251 µM, c1nc(NC2CCNCC2)c2cc(-c3ccoc3)ccc2n1 0.891 µM, CN(C)c1ncnc2ccc(-c3ccoc3)cc12 0.501 µM, COCCNc1ncnc2ccc(-c3ccccc3C)cc12 14.1 µM

The molecules below were run against Dual specificity protein kinase CLK4 (Homo sapiens) (UniProt Q9HAZ1) (assay: qHTS Assay for Inhibitors of CDC-like Kinase 4 (ADP-Glo Assay) (AID 1771; further: nearly all actives have a fitted effect of over 70% in size)). Conditions: recombinant CLK4, ADP-Glo luminescence; series mostly up to 80 µM.
Outline: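 Compounds are pin-transferred onto substrate mix (100 uM RS peptide, 1 uM ATP), then 25 nM Clk4 is added. After 1 hr at room temperature, ADP-Glo reagent runs 45 min, detection reagent 30 min, then luminescence is read.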

Potency, active:
CS(=O)(=O)Nc1cccc(-c2ccc3ncnc(NC4CC4)c3c2)c1 5.01 µM, COCCn1c(=O)cnc2cnc(Nc3ccccc3)nc21 3.16 µM, Cc1ccccc1-c1ccc2ncnc(NC3CC3)c2c1 7.08 µM, CC(=O)NCCNc1ncnc2ccc(-c3ccoc3)cc12 1 µM, COCCNc1ncnc2ccc(-c3cccc(NS(C)(=O)=O)c3)cc12 8.91 µM, c1csc(CNc2ncnc3ccc(-c4ccoc4)cc23)c1 0.355 µM, c1nc(NC2CCNCC2)c2cc(-c3ccoc3)ccc2n1 1 µM, CN(C)c1ncnc2ccc(-c3ccoc3)cc12 0.562 µM, COCCNc1ncnc2ccc(-c3ccccc3C)cc12 8.91 µM

Potency, inactive:
Cc1ccccc1-c1nccc(NCc2cccs2)n1, CN1CCN(c2ncc3nc(-c4ccc(F)cc4)c(=O)n(Cc4cccs4)c3n2)CC1, COc1ccc(-c2nc3cnc(N4CCN(C)CC4)nc3n(Cc3cccs3)c2=O)cc1, FC(F)(F)c1ccccc1-c1nc(NCCN2CCOCC2)c2ccccc2n1, COc1ccc(-c2nc3cnc(Oc4cccc(Cl)c4)nc3n(C3CC3)c2=O)cc1, N#CCCn1c(=O)c(-c2ccc(F)cc2)nc2cnc(N3CCOCC3)nc21, Cn1c(=O)c(-c2cccs2)nc2cnc(N3CCNCC3)nc21, CN1CCN(c2ncc3nc(CCc4ccccc4)c(=O)n(C4CC4)c3n2)CC1, c1cncc(CNc2ncncc2-c2cccnc2)c1, Clc1ccccc1-c1nccc(NCc2cccs2)n1, O=c1c(-c2ccc(F)cc2)nc2cnc(Oc3ccccc3)nc2n1Cc1cccs1, FC(F)(F)c1ccccc1-c1nc(NCc2cccs2)c2ccccc2n1, COc1ccc(Oc2ncc3nc(-c4cn(C)c5ccccc45)c(=O)n(C4CC4)c3n2)cc1, COc1ccc(-n2c(=O)c(-c3ccc(F)cc3)nc3cnc(N4CCOCC4)nc32)cc1, Cc1ccccc1-c1cc(N2CCN(C)CC2)ncn1, COc1ncc2nc(-c3ccc(F)cc3)c(=O)n(C)c2n1, COCCn1c(=O)c(-c2ccc(Cl)cc2)nc2cnc(Nc3ccccc3)nc21, CN1CCN(c2ncc3nc(-c4ccc(Cl)cc4)c(=O)n(-c4ccccc4)c3n2)CC1, CN1CCN(c2ccnc(-c3ccoc3)n2)CC1, COc1cccc(Cn2c(=O)c(-c3cccs3)nc3cnc(N(C)C)nc32)c1, Cc1nc2cnc(OCc3ccccc3)nc2n(C)c1=O, COc1ccccc1CCn1c(=O)c(-c2cccc(F)c2)nc2cncnc21, COc1cccc(Nc2ncc3nc(CCc4ccccc4)c(=O)n(C)c3n2)c1, COc1ccc(-c2nc3cnc(Oc4ccccc4)nc3n(CCC#N)c2=O)cc1, COc1cccc(Nc2ncc3nc(-c4ccc(Cl)cc4)c(=O)n(C4CC4)c3n2)c1, CCNc1ncc2nc(-c3cn(C)c4ccccc34)c(=O)n(C)c2n1, CN1CCN(c2ncc3nc(-c4cccc(C#N)c4)c(=O)n(Cc4ccc(F)cc4)c3n2)CC1, COc1ccc(Oc2ncc3nc(-c4ccc(OC)cc4)c(=O)n(C)c3n2)cc1, Cc1nc2cnc(N3CCOCC3)nc2n(C[C@H]2CCCO2)c1=O, COc1cccc(Cn2c(=O)c(-c3ccc(F)cc3)nc3cnc(OC)nc32)c1
